# Source: PubChem BioAssay (Tox21)
# “And” between values parts separate entries of the source, which are not always exact repeats. Identical values can stand only once. Unmarked numbers belong to inactive results. A call without a number means that no potency is given here. Some structures have more than one record in an assay (separate samples or runs), and their calls can disagree. The source made the active and inactive calls. Unless noted, calls come from the whole dose curve; as a rule, active = well fitted curve in the direction sought with a large enough effect in the repeat runs; inconclusive = weak or mixed curves; inactive = no such curve, though single readings can be large; an effect the other way counts as inactive or inconclusive.
# Legend:
# [1] = qHTS assay for small molecule agonists of the p53 signaling pathway - cell viability (AID 651633; calls by dose curve; note: nearly all actives have a fitted effect of over 30% in size)
# Procedure, shortened: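 p53RE-bla cells were treated with compound for 16 hours at 37 C. Cytotoxicity was then measured as CellTiter-Glo luminescence after 30 min at room temperature.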
# [2] = qHTS assay for small molecules that induce genotoxicity in human embryonic kidney cells expressing luciferase-tagged ATAD5 - cell viability (AID 651634; calls by dose curve; note: nearly all actives have a fitted effect of over 25% in size)
# Procedure, shortened: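 Here HEK293T cells with the ATAD5 luciferase reporter are incubated with test compounds for 15.5 hr, and cytotoxicity is then gauged by measuring protease activity in live cells using fluorescence.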
# [3] = qHTS assay for small molecule disruptors of the mitochondrial membrane potential - cell viability (AID 720634; calls by dose curve; note: nearly all actives have a fitted effect of over 20% in size; note: potency is the fitted concentration of half-maximal effect)
# Procedure, shortened: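 Viability of HepG2 cells is scored from ATP content by luminescence; cells are exposed to compound for 1 hr at 37 C and 5% CO2, then dosed with m-MPI dye before the CellTiter-Glo reagent.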
# [4] = qHTS assay to test for compound auto fluorescence at 590 nm (red) in HepG2 cells (AID 720674)
# Procedure, shortened: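 HepG2 cells, 2,000 per well in MEM with 10% FBS, attached overnight at 37 C, then got 23 nL compound or DMSO. After 1 hr at 37 C, 5% CO2, red fluorescence was read at 540/590 nm against Rose Bengal sodium as reference.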
# [5] = qHTS assay to test for compound auto fluorescence at 535 nm (green) in HepG2 cells (AID 720675)
# [6] = qHTS assay to test for compound auto fluorescence at 590 nm (red) in HEK293 cells (AID 720679)
# Procedure, shortened: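 HEK293 cells (2,000/well, medium with 10% dialyzed FBS) attached for 4-5 hr at 37C, received 23 nL compound and were incubated overnight at 37C, 5% CO2. Red fluorescence was then read at 540/590nm Ex/Em, referenced to Rose Bengal sodium.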
# [7] = qHTS assay to test for compound auto fluorescence at 535 nm (green) in HEK293 cells (AID 720680)
# [8] = qHTS assay to test for compound auto fluorescence at 460 nm (blue) in HEK293 cell free culture (AID 720681)
# Procedure, shortened: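 Compounds were added to cell-free DMEM with 10% FBS and fluorescence read directly. The blue channel used 405 nm excitation and 460 nm emission, with triamterene as the reference fluorophore.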
# [9] = qHTS assay to test for compound auto fluorescence at 535 nm (green) in HEK293 cell free culture (AID 720682)
# Procedure, shortened: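 DMEM + 10% FBS, cell-free; cpd or DMSO pinned in; Ex485/Em535 read; output as fluorescein-equivalent signal.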
# [10] = qHTS assay to test for compound auto fluorescence at 590 nm (red) in HEK293 cell free culture (AID 720683)
# Procedure, shortened: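 Cell-free wells of DMEM with 10% FBS received compound, and intrinsic fluorescence was read at excitation/emission 540/590 nm. Values expressed as equivalence to Rose Bengal sodium.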
# [11] = qHTS assay to test for compound auto fluorescence at 590 nm (red) in HepG2 cell free culture (AID 720684)
# Procedure, shortened: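 Auto fluorescence equivalency versus Rose Bengal sodium, red channel Ex/Em 540/590 nm; compounds in cell-free MEM/10% FBS; DMSO vehicle control.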
# [12] = qHTS assay to test for compound auto fluorescence at 460 nm (blue) in HepG2 cell free culture (AID 720685)
# Procedure, shortened: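 Cell-free plates of MEM plus 10% FBS received 23 nL compound or DMSO vehicle; blue-channel (405/460 nm) intensity scored against triamterene as reference fluorophore.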
# [13] = qHTS assay to test for compound auto fluorescence at 535 nm (green) in HepG2 cell free culture (AID 720686)
# [14] = qHTS assay to test for compound auto fluorescence at 460 nm (blue) in HepG2 cells (AID 720687)
# Procedure, shortened: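 HepG2 cells in MEM with 10% FBS, attached overnight at 37 C, were exposed to compound or DMSO for 1 hr at 37 C, 5% CO2. Blue fluorescence was read at 405/460 nm, with triamterene as reference fluorophore.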
# [15] = target: Glucocorticoid receptor (Homo sapiens) (UniProt P04150); experiment: qHTS assay to identify small molecule agonists of the glucocorticoid receptor (GR) signaling pathway (AID 720691; active = well fitted activation curve with a large enough effect in the signal ratio in the repeat runs, not every such curve was filed as active; inconclusive = weak or mixed curves, or effect the other way; inactive = no such curve, though single readings can be large or run the other way; the % refers to the signal ratio); settings: GR-bla HeLa, beta-lactamase reporter ratio, 18 h
# Procedure, shortened: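 Compounds in DMSO, alongside positive controls, were added to GR-bla HeLa reporter cells and incubated 18 h at 37 C; GRE-driven beta-lactamase was detected by fluorescence after 2 h with FRET substrate at room temperature.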
# [16] = qHTS assay for small molecules that induce genotoxicity in human embryonic kidney cells expressing luciferase-tagged ATAD5 (AID 651632); note: nearly all actives have a fitted effect of over 15% in size
# Procedure, shortened: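 DMSO vehicle served as the control. HEK293T reporter cells, 16 hr at 37C, then 30 min Amplite at room temperature; ATAD5 induction is measured as luciferase activity.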
# [17] = qHTS assay to test for compound auto fluorescence at 460 nm (blue) in HEK293 cells (AID 720678)
# Procedure, shortened: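 HEK293 cells (2,000 per well, medium with 10% dialyzed FBS) attached for 4-5 hr at 37C, then received compound and stood overnight at 37C, 5% CO2. Blue fluorescence was read at Ex/Em 405/460 nm and expressed relative to triamterene.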
# [18] = qHTS assay for small molecule disruptors of the mitochondrial membrane potential (AID 720635); note: potency is the fitted concentration of half-maximal effect
# Procedure, shortened: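 HepG2 cells exposed to compound 1 hr at 37C, then Mito-MPS dye 30 min. Ratio read of aggregate (540/590 nm) versus monomer (490/535 nm) fluorescence.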
# [19] = qHTS assay for small molecule agonists of the p53 signaling pathway (AID 651631; calls by dose curve; note: nearly all actives have a fitted effect of over 15% in size; note: potency is the fitted concentration of half-maximal effect)
# Procedure, shortened: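 Testing took place in human colorectal HCT-116 cells with stable p53RE-driven beta-lactamase. After 16 h of compound exposure at 37 °C, a FRET substrate was added and fluorescence recorded 2 h later.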
# [20] = target: Glucocorticoid receptor (Homo sapiens) (UniProt P04150); experiment: qHTS assay to identify small molecule antagonists of the glucocorticoid receptor (GR) signaling pathway (AID 720692; active = well fitted inhibition curve with a large enough effect in the signal ratio in the repeat runs, not every such curve was filed as active; inconclusive = weak or mixed curves, or effect the other way; inactive = no such curve, though single readings can be large or run the other way; the % refers to the signal ratio)
# Procedure, shortened: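 In a 1536-well cell format, compounds were added 4 h after seeding GR-bla HeLa cells, together with dexamethasone at 5 nM final; reporter activity was measured by FRET-substrate fluorescence following 18 h at 37 C.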
# [21] = activation: at 62.4 µM (top of the series)
# Glucocorticoid receptor (Homo sapiens), sequence (P04150 whole entry, looked up): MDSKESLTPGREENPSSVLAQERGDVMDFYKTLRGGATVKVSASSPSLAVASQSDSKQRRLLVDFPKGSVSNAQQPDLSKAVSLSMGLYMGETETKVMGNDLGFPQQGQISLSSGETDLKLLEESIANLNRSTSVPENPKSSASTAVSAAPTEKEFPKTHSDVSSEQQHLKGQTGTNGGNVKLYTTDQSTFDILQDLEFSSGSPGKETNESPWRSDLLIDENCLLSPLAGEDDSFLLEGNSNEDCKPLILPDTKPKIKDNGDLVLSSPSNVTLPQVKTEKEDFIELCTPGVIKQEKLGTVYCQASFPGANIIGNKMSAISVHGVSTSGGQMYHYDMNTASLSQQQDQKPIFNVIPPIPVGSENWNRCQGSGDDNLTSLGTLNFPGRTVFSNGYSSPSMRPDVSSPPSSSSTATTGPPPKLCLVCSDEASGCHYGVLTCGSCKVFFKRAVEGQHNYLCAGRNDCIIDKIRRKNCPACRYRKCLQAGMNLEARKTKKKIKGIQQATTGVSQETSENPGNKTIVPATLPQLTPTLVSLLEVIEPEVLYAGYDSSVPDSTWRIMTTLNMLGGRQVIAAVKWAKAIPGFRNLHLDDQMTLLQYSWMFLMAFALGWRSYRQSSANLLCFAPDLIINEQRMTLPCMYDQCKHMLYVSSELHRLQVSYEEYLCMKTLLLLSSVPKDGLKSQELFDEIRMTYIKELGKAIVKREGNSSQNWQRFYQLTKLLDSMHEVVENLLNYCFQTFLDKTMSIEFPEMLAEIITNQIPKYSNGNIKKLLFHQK
structure (smiles),measurement,setting,value
CCCCCCCCC/C=C/CC1CC(=O)OC1=O (stereo not given),Potency,[1],inactive
same,Potency,[2],inactive
same,Potency,[3],inactive
same,outcome,[4],inactive
same,outcome,[5],inactive
same,outcome,[6],inactive
same,outcome,[7],inactive
same,outcome,[8],inactive
same,outcome,[9],inactive
same,outcome,[10],inactive
same,outcome,[11],inactive
same,outcome,[12],inactive
same,outcome,[13],inactive
same,outcome,[14],inactive
same,Potency,[15]; [21],inactive
OCc1cccnc1,outcome,[16],inactive
same,Potency,[2],inactive
same,Potency,[3],inactive
same,outcome,[4],inactive
same,outcome,[5],inactive
same,outcome,[17],inactive
same,outcome,[6],inactive
same,outcome,[7],inactive
same,outcome,[8],inactive
same,outcome,[9],inactive
same,outcome,[10],inactive
same,outcome,[11],inactive
same,outcome,[12],inactive
same,outcome,[13],inactive
same,outcome,[14],inactive
O=C(O)[C@H](O)[C@@H](O)[C@H](O)[C@H](O)CO,outcome,[16],inactive
same,Potency,[3],inactive
same,Potency,[18],inactive
same,outcome,[4],inactive
same,outcome,[5],inactive
same,outcome,[17],inactive
same,outcome,[6],inactive
same,outcome,[8],inactive
same,outcome,[9],inactive
same,outcome,[10],inactive
same,outcome,[11],inactive
same,outcome,[12],inactive
same,outcome,[13],inactive
same,outcome,[14],inactive
COCCCOc1ccnc(CS(=O)c2nc3ccccc3[nH]2)c1C (stereo not given),Potency,[19],inactive
same,Potency,[1],inactive
same,Potency,[3],inactive
same,outcome,[4],inactive
same,outcome,[5],inactive
same,outcome,[6],inactive
same,outcome,[8],inactive
same,outcome,[9],inactive
same,outcome,[10],inactive
same,outcome,[11],inactive
same,outcome,[12],inactive
same,outcome,[13],inactive
same,outcome,[14],inactive
same,activation,[15]; [21],16.4% [inconclusive] (active)
same,activation,[15]; at 62.4 µM (top of the series),-5.49%
CCCCCCCCCCCCOCCO,outcome,[16],inactive
same,Potency,[1],inactive
same,Potency,[2],inactive
same,Potency,[3],inactive
same,outcome,[4],inactive
same,outcome,[5],inactive
same,outcome,[17],inactive
same,outcome,[6],inactive
same,outcome,[8],inactive
same,outcome,[9],inactive
same,outcome,[10],inactive
same,outcome,[11],inactive
same,outcome,[12],inactive
same,outcome,[13],inactive
same,outcome,[14],inactive
same,Potency,[15]; [21],inactive
O=C(O)c1ccccc1C(c1ccc(O)cc1)c1ccc(O)cc1,outcome,[16],inactive
same,Potency,[1],inactive
same,Potency,[2],inactive
same,Potency,[3],inactive
same,outcome,[4],inactive
same,outcome,[17],inactive
same,outcome,[6],inactive
same,outcome,[7],inactive
same,outcome,[8],inactive
same,outcome,[9],inactive
same,outcome,[10],inactive
same,outcome,[11],inactive
same,outcome,[12],inactive
same,outcome,[13],inactive
same,outcome,[14],inactive
same,Potency,[15]; [21],inactive
CCCSc1ccc2nc(NC(=O)OC)[nH]c2c1,Potency,[19],320 nM (active) and 306 nM (active)
same,Potency,[1],inactive
same,Potency,[3],inactive
same,Potency,[18],4.52 µM (active) and 12.2 µM (active)
same,outcome,[4],inactive
same,outcome,[5],inactive
same,outcome,[17],inactive
same,outcome,[6],inactive
same,outcome,[8],inactive
same,outcome,[9],inactive
same,outcome,[10],inactive
same,outcome,[11],inactive
same,outcome,[12],inactive
same,outcome,[13],inactive
same,outcome,[14],inactive
same,Potency,[15]; [21],inactive
CC(=O)CC(=O)Nc1ccccc1,outcome,[16],inactive
same,Potency,[1],inactive
same,Potency,[2],inactive
same,Potency,[3],inactive
same,Potency,[18],inactive
same,outcome,[4],inactive
same,outcome,[5],inactive
same,outcome,[17],inactive
same,outcome,[6],inactive
same,outcome,[8],inactive
same,outcome,[9],inactive
same,outcome,[10],inactive
same,outcome,[11],inactive
same,outcome,[12],inactive
same,outcome,[13],inactive
same,outcome,[14],inactive
same,Potency,[15]; [21],inactive
same,Potency,[20],inactive
CCCCC(CC)COC(=O)C(C#N)=C(c1ccccc1)c1ccccc1 (stereo not given),outcome,[16],inactive
same,Potency,[1],inactive
same,Potency,[3],15.4 µM (active)
same,Potency,[18],27.3 µM (active)
same,outcome,[4],inactive
same,outcome,[17],inactive
same,outcome,[6],inactive
same,outcome,[7],inactive
same,outcome,[8],inactive
same,outcome,[9],inactive
same,outcome,[10],inactive
same,outcome,[11],inactive
same,outcome,[12],inactive
same,outcome,[13],inactive
same,outcome,[14],inactive
same,Potency,[15]; [21],inactive
CCCCC(CC)COC(=O)CCCCC(=O)OCC(CC)CCCC (stereo not given),Potency,[19],inactive
same,Potency,[1],inactive
same,Potency,[3],inactive
same,outcome,[4],inactive
same,outcome,[5],inactive
same,outcome,[17],inactive
same,outcome,[6],inactive
same,outcome,[7],inactive
same,outcome,[8],inactive
same,outcome,[9],inactive
same,outcome,[10],inactive
same,outcome,[11],inactive
same,outcome,[12],inactive
same,outcome,[13],inactive
same,outcome,[14],inactive
same,Potency,[15]; [21],inactive
O=[N+]([O-])c1ccc(/C=C/c2ccc([N+](=O)[O-])cc2S(=O)(=O)O)c(S(=O)(=O)O)c1,outcome,[16],inactive
same,Potency,[1],inactive
same,Potency,[2],inactive
same,Potency,[3],inactive
same,Potency,[18],inactive
same,outcome,[4],inactive
same,outcome,[6],inactive
same,outcome,[7],inactive
same,outcome,[8],inactive
same,outcome,[9],inactive
same,outcome,[10],inactive
same,outcome,[11],inactive
same,outcome,[12],inactive
same,outcome,[13],inactive
same,outcome,[14],inactive
same,Potency,[15]; [21],inactive
Cc1cccnc1,outcome,[16],inactive
same,Potency,[1],inactive
same,Potency,[2],inactive
same,Potency,[3],inactive
same,Potency,[18],inactive
same,outcome,[4],inactive
same,outcome,[5],inactive
same,outcome,[17],inactive
same,outcome,[6],inactive
same,outcome,[7],inactive
same,outcome,[8],inactive
same,outcome,[9],inactive
same,outcome,[10],inactive
same,outcome,[11],inactive
same,outcome,[12],inactive
same,outcome,[13],inactive
same,outcome,[14],inactive
